# Compound activity (PubChem)
# FMDV antiviral = High Throughput Screening for Foot and Mouth Disease Virus Antivirals; Potency, µM (titrated, usually from 57.9 µM), usual class: inhibitors; FMDV antiviral cell-based qHTS; 1.2% of 410,000 active; calls by dose curve; tested in HEK293T cells; also: read-out not given here; nearly all actives have a fitted effect of over 45% in size
# HCMV antiviral = qHTS Assay for inhibitors of the human cytomegalovirus (HCMV). HFF cells, HCMV-luciferase reporter, 72 h; stronger effect = lower value. activity change, negative = inhibition, % at 57.5 µM. 4.5% of 410,000 active; in the data active = activity change below about -60%; inconclusive = no clear call, values can overlap the other calls; inactive = above about -39%
#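 Two compound doses tested in HFFs infected with HCMV-luciferase, MOI 1 PFU/cell, 72 h at 37C. Lysate luminescence read with OneGlo; data normalized against buffer-only and 10uM Salinomycin inhibitor controls.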
# VACV Venus inh = qHTS for Stage-Specific Inhibitors of Vaccinia Orthopoxvirus: Venus Reporter Primary qHTS. Potency, µM (doses to about 36.5 µM), actives largely listed as inhibitors. Vaccinia virus Venus reporter expression, fluorescence. AID 720580, 2013. 0.46% of 330,000 active; calls by dose curve; tested in A549 cells; also: nearly all actives have a fitted effect of over 30% in size
# HCV inh = qHTS Assay for Inhibitors of Hepatitis C Virus (HCV). Huh7.5.1 HCVcc-Cre infection, luciferase reporter, 44 h. Potency, µM (highest dose often 41.8 µM), most hits filed as inhibitors. 3.4% of 340,000 active; active = well fitted inhibition curve with a large enough effect; inconclusive = small, poorly fitted or top-dose-only effect, or another doubt; inactive = no such curve, though single readings can be large or run the other way
#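 Reporter virus HCVcc-Cre (~0.5 moi) infects cells exposed to compound; seeding density 1,000 cells/well with 4 h settling beforehand. Luminescence, 15 sec read, taken 44 h post-infection following a 15 min RT substrate incubation.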
# Vaccinia mCherry = qHTS for Stage-Specific Inhibitors of Vaccinia Orthopoxvirus: mCherry Reporter Primary qHTS; Vaccinia virus mCherry reporter infection, fluorescence; Potency, µM (highest dose often 36.5 µM), most hits filed as inhibitors; 0.63% of 310,000 active; AID 720579, 2013; calls by dose curve; tested in A549 cells; also: nearly all actives have a fitted effect of over 35% in size
# Hits are given with their value; – = inactive; ? = inconclusive; · = no result shown; [ ] = remark or other dose. Sampled rows, rich in hits. Any-hit rate of the full collection: about 7.3%.
SMILES,FMDV antiviral,HCMV antiviral,VACV Venus inh,HCV inh,Vaccinia mCherry
CC(=O)c1ccc(S(=O)(=O)N2CCN(C(=O)c3ccc(-n4nc(C)c(Cl)c4C)cc3)CC2)cc1,?,-90,·,6.3µM,·
C/C(=N\NC(=O)CCCNc1ccccc1)c1ccncc1,–,–,–,–,–
Cc1nc2ccccc2c(=O)n1/N=C/c1cc(Br)ccc1O,–,–,–,?,?
Cc1cccc(Cn2c(=O)n(CC3CCC(C(=O)N4CCOCC4)CC3)c(=O)c3sccc32)c1 (stereo not drawn),?,–,–,·,–
CN(C(=O)COC(=O)c1ccccc1OCC(=O)Nc1ccc(Br)cc1)c1ccccc1,·,·,–,·,–
COc1ccccc1NC(=O)COc1ccc(-c2nn(C)c(=O)c3ccccc23)cc1,17.8µM,–,?,?,?
Cc1cc(NCC(=O)Nc2ccc(C)c(S(=O)(=O)N3CCOCC3)c2)ccc1Br,?,–,?,·,?
COc1cc(OC)c(NC(=O)c2cc3ccccc3cc2O)cc1Cl,–,-81,–,32µM,–
CN1CCCN(Cc2ccccc2Br)CC1,–,–,–,–,–
O=C(CCS(=O)(=O)c1ccc(Cl)cc1)Nc1nnc(-c2ccco2)o1,–,–,?,?,10µM
CC(C)C[C@H]1CNC(=S)N1C[C@H]1CCCN1C[C@H](Cc1ccc(O)cc1)N1C[C@H](Cc2ccccc2)N(CC2CCCCC2)C1=S,–,–,–,·,–
NC(=S)NN=C1CCC2(CCCCC2)CC1,–,–,?,–,?
Cc1ccc2c(c1)CO[C@@]21O[C@H](CCO)C[C@H](O)[C@H]1O,–,–,–,·,–
CCOc1ccc(/C=C/C(=O)c2c(O)cc(C)oc2=O)cc1,–,?,–,–,–
Cc1cc(C)c[n+](CC(=O)c2cc3ccccc3oc2=O)c1,–,-98.4,–,–,–
Cn1ccsc1=NC(=O)c1ccc([N+](=O)[O-])o1,–,-91,·,?,·
Cc1ccc(CNC(=O)c2ccc(NC3=NC4CS(=O)(=O)CC4S3)cc2)cc1 (stereo not drawn),–,-67.6,–,–,–
CC1(C)O[C@H]2[C@@H](O1)[C@@H](C(=O)Nc1cc(F)ccc1F)O[C@@H]1OC(C)(C)O[C@@H]12,–,-88.9,–,·,–
CC1(C)CC(=O)c2c(oc3ccc(NS(=O)(=O)c4cccc5cccnc45)cc23)C1,11.2µM,?,–,?,?
NC(=O)N/N=C/c1ccccc1OC(=O)c1cc2ccccc2oc1=O,–,–,·,–,·
O=C(N/N=C1\CC(c2ccccc2)Oc2ccccc21)c1cccnc1 (stereo not drawn),–,-83.1,–,–,–
Cc1cc(C)cc(NC(=O)c2ccc(NC3=NC4CS(=O)(=O)CC4S3)cc2)c1 (stereo not drawn),–,–,–,–,–
O=C(O)C(=Cc1ccc([N+](=O)[O-])cc1)c1cccc(Cl)c1,–,–,–,·,–
CCOc1ccccc1C(=O)Nc1nncs1,·,–,–,?,?
Cc1ccccc1C(=O)N1CCC[C@@H]1C(=O)N1CCC[C@H]1C(=O)NCc1ccncc1,–,–,–,·,–
SMILES,FMDV antiviral,HCMV antiviral,VACV Venus inh,HCV inh,Vaccinia mCherry
CN(C)c1ccc(CNC(=O)Cn2c(-c3cccs3)cc3cc(Cl)ccc32)cc1,–,-71,–,·,–
Cc1nc2scc(-c3ccc(C(C)C)cc3)c2c(=O)n1N,?,-62.1,–,–,–
CC1(C)CCC(=NNC(N)=S)CC1,–,–,?,–,11µM
CCOc1cc(C(=S)N2CCCC2)ccc1O,–,–,–,–,–
O=C(Nc1nccs1)C1CCN(S(=O)(=O)c2cccs2)CC1,–,–,–,–,–
O=C1CCCC/C=C\C[C@H](CC(=O)N(CCO)Cc2ccccc2)C(=O)N[C@@H](c2ccccc2)CO1,–,-63,–,–,–
O=C(N/N=C1\CC(c2ccccc2)Oc2ccccc21)c1ccc(O)cc1 (stereo not drawn),–,?,–,–,?
COCCCNc1nc(-c2ccncc2)nc2ccccc12,–,–,–,11µM,–
Cc1ccc(C(=O)N/C(=C\c2ccc(-c3ccccc3[N+](=O)[O-])o2)C(=O)NCCN(C)C)cc1,–,–,–,–,–
COc1cccc(-c2cc3c(Nc4cccnc4)nccc3n2C)c1,·,–,·,·,·
CC(C)(C)OC(=O)N/N=C\c1cccnc1,–,–,–,–,–
Cc1cc(C(C)(C)C)oc1C(=O)N(CC(=O)NC1CCCC1)c1c(C)cccc1C,–,–,?,10µM,?
O=C(c1cc(Br)c[nH]1)N1CCSCC1,–,?,–,–,–
CSc1ccc(-c2nnn(CC(=O)Nc3sc4c(c3C#N)CCC(C(C)(C)C)C4)n2)cc1 (stereo not drawn),–,–,–,·,–
CN1CCN(C2=C(NS(=O)(=O)c3ccccc3)C(=O)c3ccccc3C2=O)CC1,–,·,·,–,·
COc1ccc(-n2c(=S)[nH]c3cc(C(=O)NCCCN4CCCC4=O)ccc3c2=O)cc1OC,–,-99,–,–,–
CN(C)S(=O)(=O)c1ccc(NC(=O)CSc2nnc(-c3ccco3)n2N)cc1,–,?,–,–,–
COCCN(CCOC)Cc1cc(=O)oc2cc(OC)ccc12,–,–,–,·,–
COc1ccc(C2C(O)C(c3c[nH]c4ccccc34)=NN2C(=O)CCl)cc1 (stereo not drawn),18µM,-104,?,0.56µM,?
O=C(NCC1CCN(c2ccc(S(=O)(=O)N3CCOCC3)cc2)CC1)c1ccc(Cl)cc1,40µM,?,?,?,·
CC(Oc1ccccc1)C(=O)Nc1ccc(NC(=O)c2ccccc2)cc1 (stereo not drawn),–,–,–,·,–
O=C1N/C(=C\c2ccc(O)cc2)C(=O)c2ccccc21,?,·,·,11µM,·
CC(=O)c1cccc(Nc2nc(-c3ccccc3)cs2)c1,–,–,?,2.5µM,–
CC1=C(C(=O)OCc2ccccc2)C(c2ccc(Br)cc2)NC(=O)N1CCCCCC(=O)O (stereo not drawn),–,–,–,–,–
CC(C)c1ccc(NC(=O)c2ccc3c(c2)CCCN3S(C)(=O)=O)cc1,10µM,-74,?,·,?
SMILES,FMDV antiviral,HCMV antiviral,VACV Venus inh,HCV inh,Vaccinia mCherry
Cc1ccnc(SC2CC(=O)N(c3ccc(Cl)cc3)C2=O)n1 (stereo not drawn),–,–,·,–,·
COc1ccc(-c2nc3sc(CCNC(=O)Cc4ccc(F)cc4)c(C)n3n2)cc1,–,–,–,·,–
Cc1ccc(C(=O)OCC(=O)NCc2cccc(Cl)c2)cc1S(=O)(=O)N1CCCCC1,–,?,–,?,–
Cc1ccc(NC(=O)C2CCN(c3ncnc4sc(C)c(C)c34)CC2)cc1S(=O)(=O)N(C)C,?,?,–,10µM,–
CN(Cc1ccccc1N1CCCC1)C(=O)c1cc2cc(Cl)ccc2o1,?,–,·,11.2µM,·
Cc1cc(OCc2cc(C(=O)NCCN3CCCCC3CO)no2)cc(C)c1Cl (stereo not drawn),–,–,?,8.9µM,–
